Data as given in ChEMBL document CHEMBL4513158, “CO-ADD screening of RKDF (India) compounds”.
Entries with a potency or affinity are not part of this list.

What was measured:
[1] = test system: Klebsiella pneumoniae; conditions: Concentration 32 ug.mL-1; ASSAY_TEST Inhibition of Bacterial Growth; detection method Absorption (OD600); MEDIA CAMHB; plate type 384well; NBS; CORNING #3640; time 18 hr
[2] = test system: Candida albicans; conditions: 32 ug/mL
[3] = test system: Cryptococcus neoformans; conditions: Concentration 32 ug.mL-1; ASSAY_TEST Inhibition of Fungal Growth; detection method Resazurin; Absorption (OD600-OD570); plate type 384well; NBS; CORNING #3640

SMILES | Inhibition [1] | Inhibition [2] | Inhibition [3]
CN(C)C(=N)NC(=N)N.Cl [METFORMIN HYDROCHLORIDE] | 14.76% | 99% | 90.72%
C=C[C@H]1[C@H](O[C@@H]2O[C@H](CO)[C@@H](O)[C@H](O)[C@H]2O)OC=C2C(=O)OCC[C@]21O [SWERTIAMARIN] | 13.48% | 14.2% | 102.17%
